For 36 sequences, sensor-assay potency score (higher = more potent) results are on record in the OligoGym collection.
Note: reference of the scale not given here.

The target of one test is HCK. Nature of the test: pooled miR-30 sensor sort-seq; sequence = guide strand. The settings on record: shRNA.
TAGTGGTCTCGCTATCCCGGAT showed a sensor-assay potency score (higher = more potent) of -0.53.
TTCTTCTCCAGCTTGAGGGATT: the sensor-assay potency score (higher = more potent) is -0.963.
With TCGTTGTCCTCAATGACCCGGG, the sensor-assay potency score (higher = more potent) was -0.328.
The same measure, in the same setting: under TTCCCTTCCAAATCACAGCTGT stands 0.224; under TTGGTGTGCTTGTTGTAGGTGG, -0.387; under TTTGAGAATGTATTGCCTCCGA, -0.315.
On the same count and under the same terms, the value for TTAGTGGTCTCGCTATCCCGGA was -1.31; that for TTGTTGTAGGTGGCCATCCAGA was -1.38; that for TTTGACCAGCTTGTCATGCTGC was 0.268.
Take TGATGTTGTAGAGCTCCTCTGG: the sensor-assay potency score (higher = more potent) was -0.148.
Same read-out and setting: under TTTAGTGGTCTCGCTATCCCGG stands -0.689; under TTCCTCTAGGACCACCATCTGG, -1.25.

The target in a further test is HCST. The test is described as above. Particulars: shRNA.
Turning to TTGCCATCTTCTTGGGCGGGGC, the sensor-assay potency score (higher = more potent) is -1.23.
Still for that read-out and setting: under AGACTTTGCCATCTTCTTGGGC stands -0.803.
The same measure, in the same setting: under TAGACTTTGCCATCTTGGGCGG stands -0.81; under TCTCTCCTGGAGTCGTCTGAGC, -1.45; under TTTGCCATCTTCTTGGGCGGGG, 0.0264.
Same read-out and setting: the value for TGTAGACTTTGCCATCTTCTTG was -1.11; that for ATGAGCAGCGATGCCACCGCAT was -1.5; that for TGTTGATGTAGACTTTGCCATC was -1.89.
TAGACTTTGCCATCTTCTTGGG registered a sensor-assay potency score (higher = more potent) of -0.36.
On the same count and under the same terms, the value for AACAAGAGCCTGAAGTGCCAGG was -0.933; that for TTGATGTAGACTTTGCCATCTT was -0.308.
Take TCTCTCTCCTGGAGTCGTCTGA: the sensor-assay potency score (higher = more potent) is -1.08.

The target of another test is HDGF. The test is described as above. Particulars: shRNA.
The sequence TTCTCAGAGCTAAACTTCCAAA gave a sensor-assay potency score (higher = more potent) of -1.28.
Still for that read-out and setting: under TCAGGCATCTCGTCAATCCGGG stands -0.426; under TAGAACTGAAATCATCTACGGT, -0.169; under TCTGGGAGGACTGATAGCCGGA, -0.805.
The same measure, in the same setting: under TTTCTCGTTCTTCTCCTTGGCT stands -0.305.
For the sequence TTCCACACAGCTCTTTTTCTGG, the sensor-assay potency score (higher = more potent) is -0.811.
Sequence TCTGGTGACAACACTGAGGGGG yielded a sensor-assay potency score (higher = more potent) of 0.602.
Still for that read-out and setting: under TTCTTTTCCACCTCCATAGGAA stands -0.534.
On the same count and under the same terms, under TAAGGGAAGAGGTCTTTGGGGC stands -0.718; under TTCTCGTTCTTCTCCTTGGCTG, -0.535; under TTCCCTTCCTCGTCGCTGCTGC, -0.283.
Regarding TTTCTCTCTGTCCTCTCAGTGG, the sensor-assay potency score (higher = more potent) is -1.16.
